Assay in all cases: NCI-60 one-dose screen, 48 h (100 = growth as untreated, 0 = no growth, -100 = all killed)
What all share (settings): 10 µM

Assay [1] deals with SK-MEL-2 melanoma.
Assay [2] concerns EKVX NSCLC.
Assay [3] deals with SN12C renal.
Assay [4] relates to UO-31 renal.
The subject of assay [5] is TK-10 renal.
In assay [6] the test system is ACHN renal.
Assay [7] deals with CAKI-1 renal.
In assay [8] the test system is A498 renal.
In assay [9] the test system is CCRF-CEM leukemia.
In assay [10] the test system is MOLT-4 leukemia.
Assay [11] deals with SR leukemia.
Assay [12] concerns RPMI-8226 leukemia.
Assay [13] concerns OVCAR-8 ovarian.
The subject of assay [14] is OVCAR-5 ovarian.
Assay [15] relates to OVCAR-4 ovarian.
In assay [16] the test system is SK-OV-3 ovarian.
Assay [17] relates to IGROV1 ovarian.
Assay [18] has as its system OVCAR-3 ovarian.
Assay [19] has as its system HS 578T breast.
Assay [20] relates to NCI/ADR-RES ovarian.

This is part of a sample that, as a whole, favours compounds with a hit. Of some 83,000 tested, about 20% had one in any assay.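 Note: values are percent growth. 100 is the growth of untreated cells, values between 100 and 0 indicate rising inhibition; between -100 and 0 indicates cell death.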 A number with no mark means an inactive call. The source made the active and inactive calls. Rule for the calls: active = growth percent below 10; inactive = the rest.

As for `Nc1ccc(CC[C@H]2CCC/C=C/[C@@H]3C[C@H](O)C[C@H]3[C@H](O)/C=C/C(=O)O2)cc1`, the growth in [1] is -25.9% (active); in assay [2], 8.9% (active); in assay [3], 7.47% (active); in assay [4], 2.24% (active); in assay [5], -53.8% (active); in assay [6], 10%. Also, the growth in assay [7] was 7.49% (active); in assay [8] it was -32.4% (active); in assay [9] it was -3.7% (active); in [10], -18.8% (active); in assay [11], 1.1% (active); in [12], -4.05% (active). The growth was 2.58% (active) in assay [13]; 11.4% in assay [14]; 11.3% in assay [15]; 26.6% in [16]; 12% in [17]; -13.4% (active) in assay [18]. Moreover, the growth in assay [19] is 39.6%; in assay [20] it was -0.671% (active).
`COc1ccc(/C=C2/SC(=S)NC2=O)c(OC)c1OC`: the growth in assay [1] was 87.4%; in assay [2] it was 65.9%; in assay [3], 78.7%; in assay [4] it was 42.5%; in assay [5], 81.3%; in [6], 77.4%. Also, the growth in [7] is 64.3%; in assay [8], 54.2%; in [9], 76.8%; in assay [10], 90.1%; in [11], 72.4%; in assay [12] it was 79.4%. Also, the growth was 91.5% in [13]; 72.8% in assay [14]; 87.7% in assay [15]; 91.1% in [16]; 105% in [17]; 89.6% in assay [18]. The growth in assay [19] is 63.6%; in [20], 85.2%.
`Cc1ccc2nc(Cl)c(-c3nc4ccccc4o3)cc2c1`: the growth in assay [1] was 94.2%; in assay [2], 88.1%; in assay [3] it was 104%; in assay [4] it was 62.9%; in [5] it was 115%; in assay [6] it was 76%. In addition, the growth in assay [7] is 105%; in [8], 75.6%; in assay [9], 98.1%; in [10], 81.4%; in [11], 88.6%; in [12], 97.8%. Also, the growth in assay [13] is 99.4%; in assay [14] it was 97.8%; in assay [15], 99.3%; in assay [16], 104%; in [17], 79.2%; in [18], 98.3%. The values for the growth in [19] and in assay [20] were 98.6% and 89.4%, respectively.
On to `COc1cccc(-c2nc3sccn3c2-c2cccc(S(C)(=O)=O)c2)c1`, for which the growth in assay [1] is 115%; in assay [2] it was 78.4%; in assay [3], 99.1%; in assay [4], 73.1%; in [5], 102%; in assay [6] it was 96.2%. The growth in assay [7] is 82.2%; in [8], 106%; in assay [9], 98.2%; in assay [10], 104%; in assay [11] it was 94.7%; in assay [12], 95.9%. The growth in assay [13] was 101%; in assay [14] it was 96.3%; in assay [15], 107%; in assay [16] it was 114%; in [17], 99%; in [18] it was 113%. The growth in assay [19] is 99.3%; in [20] it was 92.5%.
Take `CC(=O)Nc1ccc(S(=O)(=O)c2ccnc3cc(Cl)ccc23)cc1`: the growth was 79.2% in assay [1]; 86.7% in assay [2]; 81% in assay [3]; 106% in assay [4]; 82.3% in [5]; 69.3% in assay [6]. For the same molecule, the growth in [7] is 75.3%; in assay [8], 95.9%; in assay [9] it was 52.9%; in [10], 68.8%; in [11], 83.3%; in assay [12], 72.1%. Also, the growth in assay [13] was 73.3%; in assay [14] it was 100%; in [15], 81.4%; in [16], 88%; in assay [17], 98.2%; in assay [18], 76%. Besides, the values for the growth in assay [19] and in [20] were 85.2% and 77.3%, respectively.
Consider `OCC1OC2C(NC(=S)N2c2ccccc2)C(O)C1O` (stereo not drawn), for which the growth in assay [1] was 111%; in assay [2], 101%; in assay [3], 91.1%; in [4], 101%; in [5] it was 109%; in [6] it was 103%. In addition, the growth is 91.4% in assay [7]; 95.1% in assay [8]; 93.6% in assay [9]; 107% in [10]; 95.6% in assay [11]; 97.1% in assay [12]. Besides, the growth in assay [13] is 97.2%; in [14], 105%; in [15], 110%; in assay [16], 105%; in [17], 121%; in assay [18], 102%. Besides, the growth in assay [19] was 88%.
On to `CC[C@@H]1NC(=O)[C@H]([C@H](O)[C@H](C)C/C=C/c2ccc(CN3C(=O)CCCC3=O)cc2)N(C)C(=O)[C@H](C(C)C)N(C)C(=O)[C@H](CC(C)C)N(C)C(=O)[C@H](CC(C)C)N(C)C(=O)[C@@H](C)NC(=O)[C@H](C)NC(=O)[C@H](CC(C)C)N(C)C(=O)[C@H](C(C)C)NC(=O)[C@H](CC(C)C)N(C)C(=O)CN(C)C1=O`, for which the growth is 38.2% in [1]; 37.4% in [2]; 71.1% in assay [3]; 49.7% in assay [4]; 39.8% in assay [5]; 40.3% in [6]. In addition, the growth in assay [7] was 77.3%; in assay [8], 4.54% (active); in assay [9], 11.6%; in [10], 21.8%; in [11] it was -2.59% (active); in assay [12] it was 9.26% (active). Moreover, the growth in assay [13] is 68.4%; in assay [14], 83.8%; in assay [15], 53.9%; in [16], 74.9%; in [17] it was 58.2%; in [18], 54.4%. Further, the growth in [19] is 73.9%.
Consider `COc1cc(CNC(=O)C2CSC3(C)c4ccccc4C(=O)N23)cc(OC)c1OC` (stereo not drawn), for which the growth in assay [1] was 89.3%; in assay [2] it was 108%; in assay [3], 91.6%; in [4], 90.3%; in assay [5], 102%; in assay [6] it was 97.4%. For the same molecule, the growth in assay [7] was 89.8%; in [8] it was 90.5%; in assay [9] it was 90.7%; in assay [10], 81.2%; in [11] it was 77.4%; in assay [12], 90.2%. Besides, the growth in assay [13] is 92.4%; in [14] it was 102%; in assay [15] it was 97%; in [16], 104%; in [17], 107%; in assay [18] it was 112%. Besides, the growth in assay [19] was 94.1%; in [20], 102%.

The values are drawn from PubChem BioAssay (NCI).
